Drawing on PubChem BioAssay, this text covers composite z-score, z-score and composite Z-score for 5 molecules.

Molecules are shown by their SMILES. The source made the active and inactive calls.

In test [1] the test system is Human papillomavirus type 1a protein E7 (residues 44-93). The experiment in a line: small molecules binding HPV E7 44-93 – biochemical, small-molecule microarray, residues 44-93, 635 nm fluorescence, primary screen (AID 1108).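 Note: E7 fragment applied at 1 µg/mL in TBST for 1 h at 4 C; score combines spot fluorescence with its signal to noise ratio.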 The note with it: fluorescence 635 nm, higher = more signal.
Test [2] can be described thus: hepatitis C replication reporter changes, two-sided – Huh7 cells, luciferase reporter, HCV replication inhibitor project, primary screen (AID 1109).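 Note: huh7 hepatoma cells harbouring a luciferase neomycin HCV replicon reporter; luciferase luminescence as measure of HCV replicon replication; test concentration not given here.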 The note with it: Huh7 HCV replicon luciferase reporter, 48 h; higher = more signal. In general terms: A reporter such as luciferase makes a cellular process visible.
Test [3] has as its target Left-right determination factor 2 (Homo sapiens) (UniProt O00292). The experiment in a line: small molecules binding LEFTY2 protein – biochemical, small-molecule microarray, 635 nm fluorescence scan, primary screen (AID 1110). The note with it: higher = more signal.
The target in test [4] is Calmodulin-1 (Homo sapiens) (UniProt P0DP23). The test is described as follows: small molecules binding calmodulin-1 with EGTA – biochemical, small-molecule microarray, Cy5-labelled CALM1, profiling panel (AID 1111).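 Note: labelled calmodulin applied in Tris saline Tween buffer holding calcium plus EGTA and DTT.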 The note with it: Cy5-CALM1 binding fluorescence, higher = more signal.
The target is the same in test [5]. The experiment in a line: small molecules binding Ca-loaded calmodulin-1 – biochemical, small-molecule microarray, Cy5-labelled CALM1, plus calcium, artefact control for SMM control-protein annotation, profiling panel (AID 1112).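 Note: score merges spot fluorescence with signal to noise from triplicate slides.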 The note with it: Cy5-CALM1 binding fluorescence, higher = more signal.
The nature of test [6]: probe aWnt5a binding to arrayed compounds – biochemical, biotinylated probe, 635/667 nm fluorescence, primary screen (AID 1113).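 Note: score merges 667 nm fluorescence intensity with signal-to-noise per printed feature.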 The note with it: small-molecule microarray, higher = more signal.
Test [7] is described as follows: probe aShh binding to arrayed compounds – biochemical, biotinylated probe, 635/667 nm fluorescence, primary screen (AID 1114).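 Note: probe is biotin-labelled aShh protein from a stem cell growth factor screen; measures binding of labelled protein to compounds printed on the slide; score merges feature fluorescence at 667 nm with signal-to-noise.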 The note with it: small-molecule microarray, higher = more signal.
A short description of test [8]: probe aNog binding to arrayed compounds – biochemical, biotinylated probe, 635/667 nm fluorescence, primary screen (AID 1115).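 Note: probe is biotinylated aNog protein used at 0.15 µg/mL for 1 h at 4 C; z-score combines 667 nm fluorescence of each spot with its signal to noise.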 The note with it: small-molecule microarray, higher = more signal.
The target of test [9] is Torsin-1A-interacting protein 1 (Homo sapiens) (UniProt Q5JTV8). The experiment in a line: compound microarray binding of lysate hLAP1 – cell lysate, small-molecule microarray, COS7 lysate, 635/667 nm fluorescence, primary screen (AID 1116). The note with it: 635 nm fluorescence, higher = more signal.
Torsin-1A-interacting protein 1 (Homo sapiens), sequence (Q5JTV8 whole entry, looked up): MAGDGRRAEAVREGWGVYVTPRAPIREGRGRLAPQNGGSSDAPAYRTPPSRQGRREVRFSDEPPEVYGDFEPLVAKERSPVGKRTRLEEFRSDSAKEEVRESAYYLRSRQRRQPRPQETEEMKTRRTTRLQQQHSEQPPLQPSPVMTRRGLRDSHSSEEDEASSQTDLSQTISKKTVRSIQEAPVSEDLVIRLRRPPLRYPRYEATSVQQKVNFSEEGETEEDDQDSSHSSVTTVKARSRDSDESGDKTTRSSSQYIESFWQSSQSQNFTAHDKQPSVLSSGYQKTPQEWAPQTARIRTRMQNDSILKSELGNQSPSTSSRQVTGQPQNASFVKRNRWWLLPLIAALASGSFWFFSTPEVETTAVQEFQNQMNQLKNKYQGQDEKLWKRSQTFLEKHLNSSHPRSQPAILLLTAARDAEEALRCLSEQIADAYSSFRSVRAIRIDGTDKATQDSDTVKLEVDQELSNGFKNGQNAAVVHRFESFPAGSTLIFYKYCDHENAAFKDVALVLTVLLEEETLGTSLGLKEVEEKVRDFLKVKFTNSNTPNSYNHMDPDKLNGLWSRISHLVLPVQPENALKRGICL
Test [10] has as its target Alpha-bungarotoxin (Bungarus multicinctus) (UniProt P60615). The test is described as follows: compounds binding labelled alpha-BTX control protein – biochemical, small-molecule microarray, Alexa647 label, 635/667 nm fluorescence, artefact control for SMM control protein annotation, profiling panel (AID 1117). The note with it: alpha-BTX-A647 binding fluorescence, higher = more signal.

For another test, the target named is Albumin (Bos taurus) (UniProt P02769). The experiment in a line: compounds binding labelled BSA control protein – biochemical, small-molecule microarray, Alexa647 label, 635/667 nm fluorescence, artefact control for SMM control protein annotation, profiling panel (AID 1118).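 Note: score merges 667 nm emission intensity and signal-to-noise per printed compound spot.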 The note with it: BSA-A647 binding, fluorescence 635 nm, higher = more signal.
Albumin (Bos taurus), sequence (P02769 whole entry, looked up): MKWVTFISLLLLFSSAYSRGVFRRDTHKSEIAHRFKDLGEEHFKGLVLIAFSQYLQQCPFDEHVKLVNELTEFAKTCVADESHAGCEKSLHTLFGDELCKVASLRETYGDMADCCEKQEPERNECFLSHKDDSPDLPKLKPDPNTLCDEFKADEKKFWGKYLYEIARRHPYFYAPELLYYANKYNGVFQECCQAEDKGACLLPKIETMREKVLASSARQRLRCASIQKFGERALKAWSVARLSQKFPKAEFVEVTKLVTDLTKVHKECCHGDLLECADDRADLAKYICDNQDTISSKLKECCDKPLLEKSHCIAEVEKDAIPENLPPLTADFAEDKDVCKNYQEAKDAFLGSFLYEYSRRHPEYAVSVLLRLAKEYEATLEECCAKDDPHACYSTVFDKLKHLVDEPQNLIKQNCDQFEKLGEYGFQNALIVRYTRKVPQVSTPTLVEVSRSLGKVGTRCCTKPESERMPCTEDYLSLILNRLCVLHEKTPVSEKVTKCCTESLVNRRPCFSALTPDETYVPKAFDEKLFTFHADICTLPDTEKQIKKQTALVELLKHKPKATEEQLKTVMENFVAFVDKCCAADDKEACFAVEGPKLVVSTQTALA
The nature of test [11]: probe aXIP binding to arrayed compounds – biochemical, NeuroSMM set, 635/667 nm fluorescence, primary screen (AID 1119).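 Note: probe is the protein aXip251-270 applied at 1 µg/mL to compound-printed slides; binding of probe to printed compounds measured as 667 nm fluorescence plus signal to noise.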 The note with it: small-molecule microarray, higher = more signal, called active from +8 up or from −8 down.
Test [12] is described as follows: probe aNOTCH3 binding on compound microarray – biochemical, small-molecule microarray, 635/667 nm fluorescence, primary screen (AID 1120).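 Note: probe is a biotin-tagged antibody raised against NOTCH3 rather than NOTCH3 protein; score merges spot fluorescence near 667 nm with spot signal to noise.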 The note with it: higher = more signal.
Test [13] can be described thus: probe aNOTCH2 binding on compound microarray – biochemical, small-molecule microarray, 635/667 nm fluorescence, primary screen (AID 1121).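 Note: score merges feature fluorescence read at 667 nm with its signal to noise.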 The note with it: higher = more signal.
In test [14] the target is Carbonic anhydrase 2 (Homo sapiens) (UniProt P00918). The experiment in a line: compounds binding carbonic anhydrase 2 – biochemical, small-molecule microarray, Alexa647-labelled CAII, profiling panel (AID 1122). The note with it: CAII-A647 binding fluorescence, higher = more signal.
A short description of test [15]: COS7 lysate on small-molecule microarray, probe aHis, 635 nm (AID 1123).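 Note: z-score combines 667nm fluorescence intensity with signal-to-noise per printed compound spot.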 The note with it: COS7 cell lysate, fluorescence, higher = more signal.
Test [16] in a line: probe aLAP1 signal on lysate-treated microarray – cell lysate, small-molecule microarray, COS7 lysate, primary screen (AID 1124).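 Note: lysate comes from COS7 cells expressing LAP1 and is applied at 0.3 µg/mL; score merges spot fluorescence near 667 nm with signal-to-noise over triplicate slides.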 The note with it: probe aLAP1, fluorescence, higher = more signal.
The test system of a further test is Sam68 (KHDRBS1). The test is described as follows: compounds binding KHDRBS1 protein – biochemical, small-molecule microarray, 635 nm fluorescence, primary screen (AID 1125).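 Note: score merges 667 nm channel intensity with signal to noise over triplicate slides.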 The note with it: higher = more signal.
Test [17] deals with Chordin-like protein 2 (CHRDL2). The experiment in a line: compounds binding chordin-like 2 – biochemical, small-molecule microarray, 635 nm fluorescence, primary screen (AID 1126).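 Note: printed compound slides probed with Chrdl2 protein at 4 µg/mL for 1 h at 4 C; score merges 667 nm emission intensity with signal to noise over three replicate slides.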 The note with it: fluorescence 635 nm, higher = more signal.
Test [18] addresses Concanavalin-A (Canavalia ensiformis) (UniProt P02866). The test is described as follows: compounds binding concanavalin A lectin – biochemical, small-molecule microarray, Alexa647 label, 635 nm, artefact control for SMM control protein annotation, primary screen (AID 1127).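 Note: z combines 667 nm emission intensity with signal-to-noise across three replicate slides.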 The note with it: ConA-A647 binding fluorescence, higher = more signal.

Alpha-bungarotoxin (Bungarus multicinctus), sequence (P60615 whole entry, looked up): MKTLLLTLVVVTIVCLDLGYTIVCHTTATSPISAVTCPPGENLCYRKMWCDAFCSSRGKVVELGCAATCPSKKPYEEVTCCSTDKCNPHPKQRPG
Left-right determination factor 2 (Homo sapiens), sequence (O00292 whole entry, looked up): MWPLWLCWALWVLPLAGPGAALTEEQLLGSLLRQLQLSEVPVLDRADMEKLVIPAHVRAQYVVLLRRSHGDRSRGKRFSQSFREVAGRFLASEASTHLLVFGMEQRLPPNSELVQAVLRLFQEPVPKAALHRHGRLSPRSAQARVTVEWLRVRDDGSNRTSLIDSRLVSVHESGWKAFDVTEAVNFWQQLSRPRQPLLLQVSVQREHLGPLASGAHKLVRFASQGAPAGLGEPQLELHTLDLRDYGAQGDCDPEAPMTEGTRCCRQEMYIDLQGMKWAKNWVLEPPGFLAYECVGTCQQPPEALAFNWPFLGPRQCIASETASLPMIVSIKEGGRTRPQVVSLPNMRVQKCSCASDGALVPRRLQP
Concanavalin-A (Canavalia ensiformis), sequence (P02866 whole entry, looked up): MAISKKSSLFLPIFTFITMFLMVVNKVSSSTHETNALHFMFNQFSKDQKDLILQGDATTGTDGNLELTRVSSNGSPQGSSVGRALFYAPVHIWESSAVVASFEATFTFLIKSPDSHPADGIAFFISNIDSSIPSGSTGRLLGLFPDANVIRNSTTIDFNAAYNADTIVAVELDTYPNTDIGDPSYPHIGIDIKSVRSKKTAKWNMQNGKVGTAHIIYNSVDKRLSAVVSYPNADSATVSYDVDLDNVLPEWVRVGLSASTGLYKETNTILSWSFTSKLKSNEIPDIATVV

In the case of `COC(=O)C[C@H]1O[C@]2(C(=O)N(Cc3ccccc3)c3ccc(NC(C)=O)cc32)[C@@H](C)[C@@H]1[Si](C)(C)c1ccc(OC)cc1`, the composite z-score in test [1] was 0.866; in [3] it was 0.104; in test [4], 0.403; in test [5] it was -0.352; in test [6] it was -0.096; in test [7], -0.2. In addition, the composite z-score is 0.188 in [8]; 0.538 in test [9]; 0.226 in test [10]; 0.298 in the test with Albumin (Bos taurus); 0.0485 in test [12]; -0.13 in [13]. Moreover, the composite z-score in test [14] is 0.269; in test [15] it was 0.696; in test [16] it was 0.189; in the test on Sam68 (KHDRBS1) it was 1.31; in [17], 0.48; in test [18] it was 0.355. This molecule also yielded a z-score in test [2] of -2.23. In test [11], the composite Z-score was -0.114 (inactive).

For the molecule `C=C[C@H](C)[C@@H](O)c1ccc(O)c2ccccc12`, the composite z-score in [1] is -0.899; in test [3], -0.187; in test [4], -1.15; in test [5], -0.975; in [6] it was -0.175; in test [7], -0.221. The composite z-score was -0.689 in [8]; -0.438 in [9]; 0.465 in test [10]; 0.841 in the test with Albumin (Bos taurus); -0.191 in [12]; 0.291 in [13]. Besides, the composite z-score in [14] was 0.493; in test [15], 0.165; in [16] it was 0.361; in the test on Sam68 (KHDRBS1), -0.49; in test [17], 0.866; in test [18], -1.04. In addition, in test [2], the z-score was -2. In test [11], the composite Z-score was 0.681 (inactive).

As for `CCOC(=O)C[C@H]1[C@H](OC(=O)c2ccc(C(=O)c3ccccc3)cc2)[C@@H](NC(=O)C2CCCCC2)c2cc(OCCCO)ccc2N1C(=O)c1ccccc1`, the composite z-score in test [1] was 1.34; in test [3] it was 0.239; in [4], 0.541; in test [5], -0.0224; in [6] it was -0.0346; in test [7] it was 0.0483. In addition, the composite z-score is -0.158 in test [8]; 0.512 in test [9]; 0.745 in test [10]; 0.473 in the test with Albumin (Bos taurus); 0.369 in test [12]; -0.132 in test [13]. Further, the composite z-score in test [14] was 0.159; in test [15], 1.54; in test [16], 0.297; in the test on Sam68 (KHDRBS1) it was 1.31; in test [17], -0.047; in test [18], 0.799. This molecule registered a z-score in test [2] of -2.27. Further, the composite Z-score in test [11] was 0.599 (inactive).

As to `CCOC(=O)C[C@H]1[C@H](OC(=O)c2ccc(-c3ccccc3)cc2)[C@@H](NC(=O)c2ccc3ccccc3c2)c2cc(OCCCO)ccc2N1C(=O)Cc1ccc(OC)cc1`, the composite z-score in test [1] was 0.758; in test [3], 0.0216; in test [4], 0.868; in test [5], 0.171; in test [6] it was -0.001; in test [7] it was 0.151. For the same molecule, the composite z-score in test [8] was -0.0209; in test [9], 0.15; in test [10], 0.0773; with Albumin (Bos taurus) it was 0.605; in [12], -0.063; in [13] it was -0.11. In addition, the composite z-score in test [14] was -0.0752; in test [15], 0.484; in [16] it was 0.188; in the test on Sam68 (KHDRBS1) it was 0.41; in test [17], -0.887; in test [18], -0.101. For the same molecule, the z-score in test [2] was -0.983. Besides, the composite Z-score in test [11] was -0.608 (inactive).

As to `COC(=O)[C@@]1(Cc2ccccc2N=[N+]=[N-])COC(c2ccc(OCCCO)cc2)=N1`, the composite z-score in [1] is 1.02; in test [3] it was -0.675; in test [4], 0.238; in test [5], 0.0554; in test [6], -0.15; in test [7], 0.333. For the same molecule, the composite z-score is 0.0531 in [8]; 0.852 in test [9]; 1.4 in test [10]; -0.261 with Albumin (Bos taurus); -0.0546 in [12]; -0.112 in [13]. Moreover, the composite z-score is 0.573 in test [14]; 1.99 in [15]; 0.753 in test [16]; 0.994 in the test with Sam68 (KHDRBS1); -0.473 in test [17]; 1.08 in [18]. The z-score in test [2] was -0.0499. In addition, the composite Z-score in test [11] is 1.07 (inactive).
